A number with no mark means an inactive call.
What follows are molecules tested on TDF (assay: H1.0 immunofluorescence intensity relative to DMSO (% of DMSO); higher = stronger H1.0 induction, active = 120 or more). Settings: concentration: 10 µM; 24 h.
How it was run: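 Six fields per well were imaged at ×10 after the cells were fixed in 3.7% formaldehyde and stained with a rabbit anti-H1.0 antibody, an AlexaFluor 647 secondary and DAPI. The HCC1569 and TDF cells had been plated at 800 per well in 384-well plates (RPMI, 10% FBS) and treated in triplicate with compounds at 10 µM for 24 h at 37 °C. The values are the median of replicates of H1.0 nuclear intensity or cell number, as percent of the plate control. Smoothing for positional effects was applied to HCC1569 data.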
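Note: TDF is a line of transformed human dermal fibroblasts of mesenchymal origin.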

SMILES	H1.0 immunofluorescence intensity
CN(C)C(=O)Oc1cc(OC(=O)N(C)C)cc(C(O)CNC(C)(C)C)c1.Cl (centres undefined)	91.4
CS(=O)(=O)O.O.Oc1ccc2c3c1OC1c4oc5ccccc5c4CC4(O)C(C2)N(CC2CC2)CCC314 (centres undefined) [Naltriben methanesulfonate hydrate]	92.8
CCCCCC1OC1CC=CCCCCCCCC(=O)O (centres undefined) [Leukotoxin B (12,13-EODE)]	96.8
CN1C2CCC1CC(OC(=O)c1cc(Cl)cc(Cl)c1)C2 (centres undefined) [3-Tropanyl-3,5-dichlorobenzoate]	102
COc1cc2c(cc1OC)C(C)NCC2 (centres undefined) [Salsolodine]	88.7
Br.COC(=O)C1=CCCN(C)C1 [Arecoline hydrobromide]	93.3
Cc1cc(O)c2c(=O)c3c(O)cc(O)c4c5c(O)cc(O)c6c(=O)c7c(O)cc(C)c8c1c2c(c34)c(c78)c65 [Hypericin]	96.3
CCCN1CCOC2c3cc(O)ccc3OCC21.Cl (racemic)	88.1
NC(Cn1cc(I)c(=O)[nH]c1=O)C(=O)O (centres undefined) [S-5-Iodowillardiine]	91.2
COc1ccc2c(c[n+](C)c3c4cc5c(cc4ccc23)OCO5)c1OC.[Cl-] [Chelerythrine]	139 (active)
CCC1(C2OC(C3OC(O)(CO)C(C)CC3C)CC2C)CCC(C2(C)CCC3(CC(O)C(C)C(C(C)C(OC)C(C)C(=O)[O-])O3)O2)O1.[Na+] (centres undefined) [Monensin]	120 (active)
CC(C)(C)c1o[nH]c(=O)c1CC(N)C(=O)O (centres undefined)	90
CCN1CC2(C)CCC(O)C34C5CC6C(OC)CC(O)(C(CC23)C14)C5C6O (centres undefined) [Karakoline]	96.4
CCCCCC=CCC=CCCCCCCCC(=O)NCCO [Anandamide (18:2,n-6)]	99.1
C[C@]12CC[C@@H](O)C[C@@H]1CC[C@@H]1[C@@H]2CC[C@]2(C)[C@@H](O)CC[C@@H]12 [5alpha-Androstane-3alpha,17beta-diol]	97.3
NC(C(=O)O)c1cc(=O)[nH]o1 (racemic)	92.2
c1cc2c(cc1C1OCC3C(c4ccc5c(c4)OCO5)OCC13)OCO2 (single isomer, unassigned; (-)) [(-)-Asarinin]	101
CS(=O)(=O)O.S=C=Nc1cccc(C2(N3CCCCC3)CCCCC2)c1 [Metaphit methanesulfonate]	83.4
CC12CCC3C(CC=C4CC(O)CCC43C)C1CCC2=O (centres undefined) [Dehydroepiandrosterone]	99.7
O.O=P1(N(CCCl)CCCl)NCCCO1 (centres undefined) [Cyclophosphamide monohydrate]	116

SMILES	H1.0 immunofluorescence intensity
Cl.O=C1CC2OCC=C3CN4CCC56c7ccccc7N1C5C2C3CC46 (centres undefined)	94.3
CC(C)CC(NP(=O)([O-])OC1OC(C)C(O)C(O)C1O)C(=O)NC(Cc1c[nH]c2ccccc12)C(=O)[O-].[Na+].[Na+] (centres undefined) [Phosphoramidon disodium]	90.6
CCn1cc(C(=O)[O-])c(=O)c2ccc(C)nc21.[Na+] [Nalidixic acid sodium]	86
CC(C)C1(NC(=O)C2C=C3c4cccc5[nH]cc(c45)CC3N(C)C2)OC2(O)C3CCCN3C(=O)C(Cc3ccccc3)N2C1=O (centres undefined) [Ergocristine]	92.8
CCCCCC=CCC(C=CC=CCC=CCCCC(=O)O)OO (centres undefined)	102
COC(=O)N1CCN(C(=O)Cc2ccc(Cl)c(Cl)c2)C(CN2CCCC2)C1.O=C(O)C=CC(=O)O (centres undefined)	97.7
BrC1C(Br)C(Br)C(Br)C(Br)C1Br (centres undefined)	97
COc1ccc(C(=O)OC2CCC3(C)C4CCC5C6(O)CC(O)C7(O)C(CN8CC(C)CCC8C7(C)O)C6(O)CC53OC24O)cc1OC (centres undefined) [Veratridine]	96.7
CC1C(=O)OC2CCN3CC=C(COC(=O)C(C)(O)C1(C)O)C23 (centres undefined) [Monocrotaline]	85.6
CCCCCC=CCC=CCC=CCC=CCCCC(=O)NC(C)CO [(R)-Methandamide]	100
CCCC(C)(COC(N)=O)COC(=O)NC(C)C (centres undefined) [Carisoprodol]	99.6
C#C[C@]1(O)CC[C@H]2[C@@H]3CC[C@H]4Cc5nc6nc7ccccc7n6cc5C[C@]4(C)[C@H]3CC[C@@]21C	99
Cl.O=C1CCC2(O)C3Cc4ccc(O)c5c4C2(CCN3CC2CC2)C1O5 (centres undefined) [Naltrexone.HCl]	90.5
CCCCCCCCCCCCCC(=O)OC1C(C)C2(O)C(C=C(CO)CC3(O)C(=O)C(C)=CC32)C2C(C)(C)C12OC(C)=O (centres undefined) [Phorbol 12-myristate 13-acetate]	125 (active)
CN(C)C(=O)C(CCN1CCC(O)(c2ccc(Cl)cc2)CC1)(c1ccccc1)c1ccccc1.Cl [Loperamide hydrochloride]	102
CC1(CO)C(O)CCC2(C)C1CCC1CC3CC12CCC3(O)CO (centres undefined) [Aphidicolin]	108
CCCCCC=CCC=CCC=CCC=CCCCCCC(=O)NCCO [Anandamide (22:4,n-6)]	102
COc1cc(CC(C)N)c(OC)cc1I.Cl (racemic)	91.3
CCC=CCC(C=CC=CCC=CCC=CCCCC(=O)O)OO (centres undefined)	92.7
